# Experimental data reported in PubChem BioAssay (EPA / NIEHS).
# Inconclusive results are not listed. Activity calls are given as the source filed them. How the source made its calls: active means hit-call score of the fitted dose curve at least 0.9, where 1 is the maximum; inconclusive means response in the unintended direction; inactive means score below 0.9.
# Biological target: human Vitamin D Receptor (VDR), VDR (gene 7421) (UniProt P11473)
# Test: ATG_VDR_TRANS: Attagene TRANS-FACTORIAL HepG2 Assay for human Vitamin D Receptor (VDR) (AID 2283022)
# Method: ATG_TRANS is a cell-based, multiplexed-readout assay that uses HepG2, a human liver cell line, with measurements taken at 24 hours after chemical dosing in a 24-well plate.ATG_VDR_TRANS is one of 30 assay component(s) measured or calculated from the ATG_TRANS assay. It is designed to make measurements of mRNA induction, a form of inducible reporter, as detected with fluorescence intensity signals by Reverse transcription polymerase chain reaction (RT-PCR) and Capillary electrophoresis technology.Data from the assay component ATG_VDR_TRANS was analyzed into 1 assay endpoint. This assay endpoint, ATG_VDR_TRANS, was analyzed in the positive analysis fitting direction relative to DMSO as the negative control and baseline of activity. Using a type of inducible reporter, measures of mRNA for gain-of-signal activity can be used to understand the reporter gene at the transcription factor-level as they relate to the gene VDR. Furthermore, this assay endpoint can be referred to as a primary readout, because this assay has produced multiple assay endpoints where this one serves a reporter gene function. To generalize the intended target to other relatable targets, this assay endpoint is annotated to the nuclear receptor intended target family, where the subfamily is non-steroidal.
# Human liver HepG2 cells are transiently transfected with multiple reporter transcription units (MRTUs) in 6-well plates using FuGene 6 reagent (Roche; 3 ml FuGene/1 mg DNA). The MRTU constructs are regulated by a cis-regulating element (promoter). […] A major difference between the CIS and TRANS system is that in CIS activities of endogenous TFs are measured, whereas the TRANS assay evaluates changes in activities of exogenous, chimeric NR-Gal4 proteins. […] At the end of 24 hour incubation, total RNA was isolated using TriZol reagent (Invitrogen). The isolated RNA is then reverse-transcribed using oligo(dT) primer and Mo-MLV reverse transcriptase (Invitrogen) with DNAse I (Ambion) treatment for 30 min. The one-tenth of the produced cDNA was amplified by PCR using Taq DNA polymerase (Invitrogen) and two reporter sequence-specific primers. The PCR products were fluorescently labeled by primer extension with 6-arboxyfluorescein (6-FAM) 5'-labeled reporter sequence-specific primer (2 min at 95 C, 20 s at 68 C and 10 min at 72 C) and these products were digested with 5U of HpaI (New England Biolabs) for 2h at 37 C. The fragments were purified using Qiaquick PCR columns (Qiagen), analyzed on an ABI 3130xL genetic analyzer (Applied Biosystems) with peak positions identified by using a set of X-rhodamine (ROX)-labeled MapMarker1000 molecular weight standards (BioVentures). The raw capillary electrophoresis data was processed using Attagraph software (Attagene).
# human Vitamin D Receptor (VDR), VDR (gene 7421), sequence (P11473 whole entry, looked up): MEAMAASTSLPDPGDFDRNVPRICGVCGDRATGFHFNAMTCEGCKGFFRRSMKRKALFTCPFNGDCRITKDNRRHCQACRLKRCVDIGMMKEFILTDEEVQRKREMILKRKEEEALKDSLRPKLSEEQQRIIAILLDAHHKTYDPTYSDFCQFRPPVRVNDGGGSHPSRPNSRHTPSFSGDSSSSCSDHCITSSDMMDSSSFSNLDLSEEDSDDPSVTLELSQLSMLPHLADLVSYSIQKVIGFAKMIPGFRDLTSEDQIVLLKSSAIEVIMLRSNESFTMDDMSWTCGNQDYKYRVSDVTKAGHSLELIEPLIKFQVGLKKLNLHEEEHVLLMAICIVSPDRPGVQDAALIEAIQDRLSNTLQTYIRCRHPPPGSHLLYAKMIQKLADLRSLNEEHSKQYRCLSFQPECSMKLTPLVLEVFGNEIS
Compound,outcome,AC50
CC1(C)O[C@@H]2C[C@H]3[C@@H]4C[C@H](F)C5=CC(=O)C=C[C@]5(C)[C@@]4(F)[C@@H](O)C[C@]3(C)[C@]2(C(=O)CO)O1,inactive,–
COc1c2ccoc2cc2oc(=O)ccc12,inactive,–
CC(C)COC(=O)C=Cc1ccccc1,inactive,–
CCOc1ccc(N)c([N+](=O)[O-])c1,inactive,–
CC=CC(F)(F)C(F)(F)C(F)(F)F,inactive,–
CCc1ccc2c(c1)C(=O)c1ccccc1C2=O,inactive,–
CCC(C)OC(=O)c1ccc(O)cc1 (stereo not given),inactive,–
CCCCCCCCCCOC(C)=O,inactive,–
CCCCCC(C)O (stereo not given),inactive,–
CCOC(=O)c1ccc(N(C)C)cc1,inactive,–
Cn1c([N+](=O)[O-])cnc1COC(N)=O,inactive,–
COC(=O)/C=C/C(C)=C\C=C\C(C)=C\C=C\C=C(C)\C=C\C=C(C)\C=C\C(=O)O,inactive,–
O=S(=O)(O)c1ccc2cc(O)c(S(=O)(=O)O)cc2c1,inactive,–
CCCCCCCCCCCCCCCC[N+](C)(C)CC,inactive,–
O=C1CCCCCN1SSN1CCCCCC1=O,inactive,–
O=C(O)CCCCCCCCCC(=O)O,inactive,–
CCCCCCCCCCC=CC#N,inactive,–
CC(=O)NS(=O)(=O)c1ccc(N)cc1,inactive,–
C=CC(C)(CCC=C(C)C)OC(=O)CC(C)C (stereo not given),inactive,–
Cc1cccc(N(C)C(=S)Oc2ccc3ccccc3c2)c1,inactive,–

Compound,outcome,AC50
CCC(=O)Oc1ccc(/C(CC)=C(\CC)c2ccc(OC(=O)CC)cc2)cc1,inactive,–
CN(C)c1ccc(C(=N)c2ccc(N(C)C)cc2)cc1,–,156 µM (active)
S=C(NC1CCCCC1)NC1CCCCC1,inactive,–
CC(C)CC(O)Cc1ccccc1 (stereo not given),inactive,–
O=C(O)c1cc2ccccc2nc1C(=O)O,inactive,–
CC(C)=CC1CC(C)CCO1 (stereo not given),inactive,–
CC=C1CC2C=CC1C2 (stereo not given),inactive,–
N#CCc1ccc(Cl)cc1Cl,inactive,–
C(=CC=Nc1ccccc1)C=CNc1ccccc1,inactive,–
OCCN(CCO)c1ccccc1,inactive,–
CC(=O)OC(C)C,inactive,–
CCCOC(=O)CCCCC(=O)OCCC,inactive,–
COC(=O)c1c(C)cc(O)c(C)c1O,inactive,–
O=C(O)CC(C(=O)O)C(CC(=O)O)C(=O)O (stereo not given),inactive,–
C=C[Si](C)(C)O[Si](C)(C)C=C,inactive,–
Cc1cc(C)c(C(=O)O)c(C)c1,inactive,–
Cn1c(=O)[nH]c2ncn(C)c2c1=O,inactive,–
CC=CCO,inactive,–
CCOC(=O)N1CCC(=C2c3ccc(Cl)cc3CCc3cccnc32)CC1,inactive,–
FC(F)(F)C(=NOCC1OCCO1)c1ccc(Cl)cc1,inactive,–
